Whole data set: some 18,000 sequences, median “log2 normalized intensity” near 0.36, cut for the highest 2% near 7.3. The full list was thinned out, with the highest values kept by preference.
Biological target: T1, HNF4alpha8 (COS-7 nuclear extract) (Homo sapiens, UniProt P41235-5 1-452)
T1 sequence: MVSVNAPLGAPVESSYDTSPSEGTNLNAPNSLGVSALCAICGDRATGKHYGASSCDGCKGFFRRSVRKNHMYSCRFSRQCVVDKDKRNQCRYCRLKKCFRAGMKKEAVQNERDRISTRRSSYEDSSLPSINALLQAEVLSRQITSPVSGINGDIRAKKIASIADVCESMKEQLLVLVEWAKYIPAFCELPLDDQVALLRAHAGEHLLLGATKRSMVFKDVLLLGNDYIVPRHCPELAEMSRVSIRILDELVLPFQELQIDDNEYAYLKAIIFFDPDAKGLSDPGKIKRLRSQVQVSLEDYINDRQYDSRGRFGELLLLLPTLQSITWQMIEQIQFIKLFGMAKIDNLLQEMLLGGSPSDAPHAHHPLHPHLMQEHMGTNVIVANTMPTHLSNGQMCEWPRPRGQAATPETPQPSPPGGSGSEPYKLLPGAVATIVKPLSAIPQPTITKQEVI
Assay: protein-binding microarray; COS-7 nuclear extract on double-stranded Agilent 4x180k PBM; binding buffer, salt, pH and temperature not given in the material; high values mean tight binding
Details: chain copies: 2; label: 3' end of strand 1 on the slide; dsDNA, one strand shown
In short: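 Nuclear extracts came from COS-7 cells transiently transfected by CaPO4 with a human HNF4α isoform expression vector. They were applied to a custom Agilent SurePrint G3 4x180k array of ~60-nt oligonucleotides, made double-stranded, with ~44,000 test sequences spotted in quadruplicate. Bound HNF4α was imaged at 2-µm resolution on an Agilent G2565CA scanner. Binding signal was taken as background-corrected, normalized gProcessedSignal from Agilent software.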

Sequence	binding signal [log2 normalized intensity]
TTTGGAATTTGACCTCATTTGCTCCCAGTGGCCTAGGGAGATTAGAGTATCGGTCGA	4.58
GGGAGGAGGGCAACCTTTGAACTGGGTCTTGCCTAGGGAGATTAGAGTATCGGTCGA	4.84
TCAGTTTGGCTCTTATGTCCCTCCTGACCTGCCTAGGGAGATTAGAGTATCGGTCGA	3.83
TTGGCTCTTATGTCCCTCCTGACCTTTGGAGCCTAGGGAGATTAGAGTATCGGTCGA	9.16
TGAGACTTTGGACTTTTGAACTAAGGCTGGGCCTAGGGAGATTAGAGTATCGGTCGA	5.5
AATAGCCCCAAATTCCTTTCAAACTGTATTGCCTAGGGAGATTAGAGTATCGGTCGA	1.37
GAGGAAAACCAGCTCAGTGGAAATTGTCCTGCCTAGGGAGATTAGAGTATCGGTCGA	0.989
GAATCTACAGAATTCTCATGGAGGACTTTGGCCTAGGGAGATTAGAGTATCGGTCGA	3.31
CAGTGAGGATGTGTGCTCGAGGTGGACTTTGCCTAGGGAGATTAGAGTATCGGTCGA	7.48
GTGTGTGGCCTGCACAGTTGCACAATGTCAGCCTAGGGAGATTAGAGTATCGGTCGA	0.815
GAGAGTTCCCTTGGAATGCCAGATGACCTTGCCTAGGGAGATTAGAGTATCGGTCGA	4.6
GTCTTACTGATGGGCAAAGTTTTCAAGAATGCCTAGGGAGATTAGAGTATCGGTCGA	1.24
CTCTCCCTCCTCTCTGAGCAGTCAAACTGGGCCTAGGGAGATTAGAGTATCGGTCGA	1.89
CTGTGCAAGCCCCTGACCAAGGGTCATGCTGCCTAGGGAGATTAGAGTATCGGTCGA	3.96
CAGGTGGGAGGGGTGGACTTTGGCTTTTCCGCCTAGGGAGATTAGAGTATCGGTCGA	6.31
TGGACTTTGCACTAAAAGCCATGAGAAGGTGCCTAGGGAGATTAGAGTATCGGTCGA	5.41
TAGAAGCAGTGGGACAAAGGTCACAGGAAAGCCTAGGGAGATTAGAGTATCGGTCGA	5.05
GGGGAGGGCATGGACTTTGGAATTAAGGAGGCCTAGGGAGATTAGAGTATCGGTCGA	5.91
GCCTGTCACCCAACCTCACCTAACCACATTGCCTAGGGAGATTAGAGTATCGGTCGA	1.21
CTGGACTTTGGCTGCAAAATTTGAACAAAAGCCTAGGGAGATTAGAGTATCGGTCGA	2.14
GCCCCTGGCTGGGCCCTGACCTCAAGTGACGCCTAGGGAGATTAGAGTATCGGTCGA	2.6
ACATGACCTTTGTCCGTTCCTGCCTGGAGCGCCTAGGGAGATTAGAGTATCGGTCGA	5.37

Sequence	binding signal [log2 normalized intensity]
TCTTATTGCCTCATGTTTGCAGAATGGCTGGCCTAGGGAGATTAGAGTATCGGTCGA	0.617
TGCACTTTGACCGCTCATTTGATCCTCACAGCCTAGGGAGATTAGAGTATCGGTCGA	4.61
TGGGTGGGGGAAGTGTGGTCAAGGGTCAGTGCCTAGGGAGATTAGAGTATCGGTCGA	4.76
GCAGTTCCTGATCTTTGACCTGGAGCATGAGCCTAGGGAGATTAGAGTATCGGTCGA	5.34
CTGACCTTTGCCCCCAGCCTCTCACAGTAGGCCTAGGGAGATTAGAGTATCGGTCGA	7.53
TCCTATTCGGTGCTGACCTTTGTTCACATTGCCTAGGGAGATTAGAGTATCGGTCGA	6.64
TGGGCCCACAGATGATCAAAGGTCAGTCTTGCCTAGGGAGATTAGAGTATCGGTCGA	7.25
TTTGGAGTTTGACCTGGAGCCAGGGCCTTTGCCTAGGGAGATTAGAGTATCGGTCGA	3.92
AATCGACCTTTAGCACCGTAAGAGAGTATTGCCTAGGGAGATTAGAGTATCGGTCGA	4.63
TATGTTAATGGCAGAATCAAAGGTCAAAATGCCTAGGGAGATTAGAGTATCGGTCGA	5.17
ACTCATTTCACATTGGTGCCCTTTGCCTTTGCCTAGGGAGATTAGAGTATCGGTCGA	4.99
GTGACCTTTGCTCCAGTTCCCAATAAGTTGGCCTAGGGAGATTAGAGTATCGGTCGA	5.13
TGGCACTGAAGAATGTCTAAATCTGAAGGAGCCTAGGGAGATTAGAGTATCGGTCGA	-0.983
TGATGACTTTTGACCCCAGGGGAAACTCCAGCCTAGGGAGATTAGAGTATCGGTCGA	5.06
AAGCTTCACAAAGGGCTGAGGTTAAAGTCCGCCTAGGGAGATTAGAGTATCGGTCGA	7.44
GAGTCCAAACTGGGACCTGTGACACTCTGCGCCTAGGGAGATTAGAGTATCGGTCGA	0.644
CTTCTTTGAAAGTTTGGTGGACTTTGGCCGGCCTAGGGAGATTAGAGTATCGGTCGA	10.1
AGTCTCAAAGGTCAGATGACAGAATTGGTCGCCTAGGGAGATTAGAGTATCGGTCGA	4.15
GCTATCTTATCTTTGACCTTACCAGCCCACGCCTAGGGAGATTAGAGTATCGGTCGA	2.94
CAACTGACATCTGGAAATGTTTGTAGGGACGCCTAGGGAGATTAGAGTATCGGTCGA	0.67
TGGACTTTGGAATTAAGGAGATTTGGCTTTGCCTAGGGAGATTAGAGTATCGGTCGA	5.99
TATCAGTGTTGACCTCTGGACCTCATCTTCGCCTAGGGAGATTAGAGTATCGGTCGA	6.23

Sequence	binding signal [log2 normalized intensity]
TCCTTTTGACCACAGTTATCTCCCCAGCTTGCCTAGGGAGATTAGAGTATCGGTCGA	2.38
TTATGTACTTAGTGTTTTATGTGTATTTACGCCTAGGGAGATTAGAGTATCGGTCGA	2.09
TCTTATGTCCCTCCTGACCTTTGGACTTGAGCCTAGGGAGATTAGAGTATCGGTCGA	10.6
AAGGTCACTAATTGGAAGCTCTTTCCCTCCGCCTAGGGAGATTAGAGTATCGGTCGA	0.732
CCTGAGCCTGGACCTTGGAATGTCAAGATTGCCTAGGGAGATTAGAGTATCGGTCGA	3.05
TACTTTGCTTCCAAGTTATGCAGACCTTTGGCCTAGGGAGATTAGAGTATCGGTCGA	2.66
CCCTGCAATTTGATTTGTATGATCTTGGGTGCCTAGGGAGATTAGAGTATCGGTCGA	1.73
AAGAGACTTTGCCCTTTTTTTCTCTCCCCTGCCTAGGGAGATTAGAGTATCGGTCGA	3.92
GGGCGTGTGTTAGACTTTGGACCTGGCCTGGCCTAGGGAGATTAGAGTATCGGTCGA	7.98
TTACTCATGTGGTCCTAAGACTAACCTTTGGCCTAGGGAGATTAGAGTATCGGTCGA	4.06
ATGGTTAAGGTGAAAGTCCGACTTTTAAGAGCCTAGGGAGATTAGAGTATCGGTCGA	4.06
GAATGACTTTGGGGAAATGACCTTTGTCCAGCCTAGGGAGATTAGAGTATCGGTCGA	9.48
CCTTCCCTTTCATGTTGAACGTCTTCAGAAGCCTAGGGAGATTAGAGTATCGGTCGA	1.35
ATCGCCCTTTGAGGAGGCCTTTCCTGACCCGCCTAGGGAGATTAGAGTATCGGTCGA	3.43
TGCTAGAGTACTTGGACTTTAACCTTTAGAGCCTAGGGAGATTAGAGTATCGGTCGA	9.71
ACACTTGCCCTTTGCCCTCACTGGTAGAAGGCCTAGGGAGATTAGAGTATCGGTCGA	5.8
TCACCTGCTCATTGACCCTTAGGCCAAGGCGCCTAGGGAGATTAGAGTATCGGTCGA	3.1
GCAAACCTGCCCTTTGCTCCAGAGGAAGATGCCTAGGGAGATTAGAGTATCGGTCGA	3.81
CCCCTCAGTTTTTCTCTTTTGACCTTTGGAGCCTAGGGAGATTAGAGTATCGGTCGA	9.54
TATCCAATAAAACACTATCTTCTTTCAGTGGCCTAGGGAGATTAGAGTATCGGTCGA	0.405
CCATCAGTGGACTTTGACCTTGTTTTCAATGCCTAGGGAGATTAGAGTATCGGTCGA	9.54
ACTACTAACCGAAAGTCTGACCCTTGACCAGCCTAGGGAGATTAGAGTATCGGTCGA	7.2

Sequence	binding signal [log2 normalized intensity]
GCCACATCCTGTCTCCTTTAACCTTCATTCGCCTAGGGAGATTAGAGTATCGGTCGA	1.97
AGGGAATTTCTAGGTTTGATCTTTGCCCTAGCCTAGGGAGATTAGAGTATCGGTCGA	7.66
GGGACTAGCCTTATCTCAGATGAGACTTTGGCCTAGGGAGATTAGAGTATCGGTCGA	2.03
ACTGAATGTGACCTTTTGGACCACAGAGTGGCCTAGGGAGATTAGAGTATCGGTCGA	5.97
AGTGCACCTTAATAAGCACATTCCTTTCCCGCCTAGGGAGATTAGAGTATCGGTCGA	-0.98
TTCACCTTTCGCCCTTTGTCCTATGACTCTGCCTAGGGAGATTAGAGTATCGGTCGA	5.44
GCATTAACATCAACATGGACTTTGAGTCATGCCTAGGGAGATTAGAGTATCGGTCGA	6.9
CTTCCCAGCTGCTGGTCAAAGGGCATTACTGCCTAGGGAGATTAGAGTATCGGTCGA	5.83
TTGCCCTTCTTGGATGCCCTTCCCTAACCCGCCTAGGGAGATTAGAGTATCGGTCGA	3.04
CCACACAGCACGTAATAGTTCATGAAATGGGCCTAGGGAGATTAGAGTATCGGTCGA	0.614
GCAGTTTAGAGAAAGGGTCAAAGGTTAAGCGCCTAGGGAGATTAGAGTATCGGTCGA	9.04
TCTGATACATTGGACAACTGTACTTTGGACGCCTAGGGAGATTAGAGTATCGGTCGA	8.02
CCTAAAATTGACCTTTGATCACTCATGGGCGCCTAGGGAGATTAGAGTATCGGTCGA	8.68
ACTTTAACCTTTAGATTACTAGGAATTGATGCCTAGGGAGATTAGAGTATCGGTCGA	1.53
CGACCCCTCGAGGCAACCTTTGACCTGGTAGCCTAGGGAGATTAGAGTATCGGTCGA	8.16
CCCTTCCTGCTTCCAGGCTTGTACCTTGACGCCTAGGGAGATTAGAGTATCGGTCGA	3.23
GGATTATGGAGATGGAGATGGCCTGGAGGTGCCTAGGGAGATTAGAGTATCGGTCGA	0.909
CTTTGGACTTTCAAAAGTTAAGGTCAAGACGCCTAGGGAGATTAGAGTATCGGTCGA	2.78
CTTGACCTTTGATCCAGGCTCAGTGGGCGTGCCTAGGGAGATTAGAGTATCGGTCGA	5.72

— paper PMC10726135, “HNF4α isoforms regulate the circadian balance between carbohydrate and lipid metabolism in the liver”
